# In PubChem BioAssay AID1347076 (National Center for Advancing Translational Sciences (NCATS), 2019):
# About 13,000 (3.2%) of roughly 400,000 compounds were called active. About 18% were inconclusive and are not listed. Calls follow the shape of the dose curve; as a rule, active = well fitted cell-killing curve with a large enough effect; inconclusive = small, poorly fitted or top-dose-only effect, or effect the other way; inactive = flat fitted curve, though single readings scatter. Only a selection was taken, and actives are over-represented in it overall.
# Assay: qHTS assay for MDR1-selective chemotherapeutics: Primary screen using the drug-selected MDR subline cells KB-V1; also: nearly all actives have a fitted effect of over 60% in size
# Settings: KB-V1 MDR cells viability, CellTiter-Glo, 72 h; series mostly up to 46.1 µM; activity change, negative = cytotoxicity: at the top concentration
# In short: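 KB-V1 MDR subline cells in DMEM (phenol-red free, 10% FBS) exposed to compounds in qHTS concentration series for 72 h at 37 degrees C. Viability read by CellTiter-Glo luminescence; concentration-effect curves fitted after normalization and correction.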
# % is scaled to controls: 0 for no effect and ±100 for the full control effect; potency is read from the fitted curve at half-maximal effect.
Compound,"activity change, negative = cytotoxicity",Potency
COc1ccccc1NC(=O)CN(c1ccccc1OC)S(=O)(=O)c1ccccc1,0% (inactive),
Cc1[nH]c2c(C(=O)N3CCCC(CCC(=O)NCc4ccccc4F)C3)cccc2c1C (configuration not stated),,16.4 µM (active)
Cc1ccccc1-c1nc(NC(C)C)nc2cc(-c3ccccc3)sc12,3.17% (inactive),
CCOC(=O)C1=CC[C@@H](c2ccccc2)N(S(=O)(=O)c2ccc(C)cc2)[C@H]1c1ccc(CC)cc1,-16.3% (inactive),
COC(=O)[C@@]12C[C@@H](CC(=O)NCCCCc3ccccc3)C(=O)N(Cc3ccccc3)C1=CCC(C)(C)C2,,23.1 µM (active)
CCc1nc2c(OCC(N)=O)cccn2c1N(C)C(=O)c1ccc(OC)cc1,0% (inactive),
Cc1ccc(N2C(=O)S/C(=C/c3cn(C)c4ccccc34)C2=O)cc1,2.62% (inactive),
CN1CCN(CCCCOc2ccccc2-c2ccccc2)CC1,9.51% (inactive),
Cc1nc(C(F)(F)F)ccc1C(=O)N1CCC1(C)C(=O)NS(=O)(=O)c1ccccc1Cl (configuration not stated),0.0203% (inactive),
COc1ccc(N2CCN(S(=O)(=O)c3ccc(-c4coc(C)n4)cc3)CC2)cc1,0% (inactive),
COC(=O)c1cc(C(=O)OC)cc(N2C(=O)CC(N3CCN(c4ccccc4)CC3)C2=O)c1 (configuration not stated),0.274% (inactive),
CC1CC(C)CN(c2oc(-c3ccc(OCc4ccc(Cl)cc4)cc3)nc2C#N)C1 (configuration not stated),0% (inactive),
Cc1ccc(NS(=O)(=O)c2ccc3c(c2)oc(=O)n3C)c(C)c1,-3.35% (inactive),
C[C@@H]1CN([C@H](C)CO)S(=O)(=O)c2ccc(C#CC3CCCCC3)cc2O[C@H]1CN(C)C(=O)Cc1ccncc1,0% (inactive),
CNC(=O)c1ccc(-c2nc(CN3CCc4ccccc43)c(C)o2)cc1,-20.6% (inactive),
O=C(NC1CCN(Cc2ccccc2)CC1)c1cc(Br)c(Br)[nH]1,-26.5% (inactive),
COC(=O)C1=C(C)NC(=O)CC1c1ccccc1OC (configuration not stated),-1.64% (inactive),
COc1ccc(OC)c(C(=O)c2coc3ccc(OC)cc23)c1,-6.37% (inactive),
CCOc1ccc(CCN2C(=S)N([C@@H](CC(C)C)CN3CCC[C@@H]3CN3C(=S)NC[C@@H]3Cc3ccc(O)cc3)C[C@@H]2Cc2ccc(O)cc2)cc1,-23.8% (inactive),
CCCCCCN1CCN(C2CN(Cc3cn(Cc4ccc(F)cc4)nn3)S(=O)(=O)C2)CC1 (configuration not stated),14.9% (inactive),
CNC(=S)NNC(=O)c1ccc(N(C)C)cc1,,11.6 µM (active)

Compound,"activity change, negative = cytotoxicity",Potency
CN(Cc1c(F)cccc1Cl)C(=O)COC(=O)Cn1cnc2ccccc2c1=O,-0.17% (inactive),
CCCCCCN1CCN(C2CN(Cc3cn(CCCCCC)nn3)S(=O)(=O)C2)CC1 (configuration not stated),-17.4% (inactive),
O=C(CC[C@H]1O[C@@H](n2ccc(=O)[nH]c2=O)[C@H](O)[C@@H]1O)N[C@H](Cc1ccccc1)C(=O)NCc1ccco1,3.99% (inactive),
CCNC(=O)C1(C)CCN(Cc2ccc(C(=O)OCC)o2)C1 (configuration not stated),2.24% (inactive),
COc1cccc(C(=O)Nc2ccc(N3CCCC3)cc2)c1,,5.8 µM (active)
CCCC(C(=O)n1nc(C)cc1C)C(NS(=O)(=O)c1ccc(C)cc1)c1ccccc1 (configuration not stated),,23.1 µM (active)
Cc1ccc(C(=O)CSc2nc3ccccc3c(=O)n2N)o1,,11.6 µM (active)
O=C(Nc1ccc2c(c1)[C@@H]1C[C@@H](CC(=O)N3CCCCC3)O[C@@H](CO)[C@@H]1O2)NC1CCCCC1,3.39% (inactive),
Cc1ccc(-c2noc(CCC(=O)Nc3ccccc3N3CCN(C)CC3)n2)cc1,,20.6 µM (active)
O=C(NC(=O)c1ccccc1)Nc1ccccc1O,13.8% (inactive),
COc1cccc(/C=N/NC(=O)c2cccc([N+](=O)[O-])c2)c1OS(=O)(=O)c1ccc(C)cc1,,16.4 µM (active)
Cc1cccc(NC(=O)Nc2ccc(OCc3ccccc3)cc2)n1,-0.32% (inactive),
COc1ccc(C(=O)Nc2c(Cl)cc(Cl)cc2C(=O)N2CCC(C)CC2)cc1,,3.26 µM (active)
CC1(Oc2cccc(F)c2)CCN(Cc2ccccc2OC(F)F)C1 (configuration not stated),5.33% (inactive),
COc1ccc(-c2csc(N3CCN(Cc4ccc5c(c4)OCO5)CC3)n2)cc1,,13 µM (active)
CC(NC(=O)CC1SC(N)=NC1=O)c1ccccc1 (configuration not stated),-19% (inactive),
Cc1cc(C(=O)N/N=C\C(Br)=C\c2ccccc2)c(C)o1,-3.75% (inactive),
CC1(C(=O)NCc2ccccc2)CN(S(C)(=O)=O)CC(=O)N1CC(F)(F)F (configuration not stated),5.12% (inactive),
COc1ccc(CCNC(=S)N2CCN(S(=O)(=O)c3ccc(Cl)cc3)CC2)cc1,4.6% (inactive),
CCNC(=O)C1CCCN(C(=O)c2cc(F)ccc2C)CC1 (configuration not stated),-22.9% (inactive),
CCCCNC(=O)C1CCCN(c2nnc(C)c3c(C)n(-c4ccc(Cl)cc4)nc23)C1 (configuration not stated),-4.66% (inactive),

Compound,"activity change, negative = cytotoxicity",Potency
Nc1nc2ncccn2c1-c1ccccc1,-4.04% (inactive),
Cn1c(=O)c2cc(NC(=O)NCCc3cccs3)ccc2n1Cc1cccc(C(F)(F)F)c1,2.61% (inactive),
Cc1ccccc1Cn1nc(C)c(NC(=O)c2cc(-c3ccc(F)cc3)on2)c1C,-2.23% (inactive),
Cc1ccc(/C=N/NC(=O)CSc2nc3ccccc3o2)cc1,5.24% (inactive),
O=C(C(=O)N1CCN(c2ccccc2)CC1)c1ccc2c(c1)OCO2,-14.5% (inactive),
CCc1ccc2c(c1)NC(=O)C2(C)Cc1ccc(OC(F)(F)F)cc1 (configuration not stated),-4.96% (inactive),
CCn1c(=O)c(=O)n(CC)c2cc(N3CCCCC3)c(NC(=O)c3cccc(F)c3)cc21,-3.16% (inactive),
Cc1nn(C)c2c1c(C(F)(F)F)cc(=O)n2C(C)C(=O)NCc1ccc(Cl)cc1 (configuration not stated),4.71% (inactive),
O=C(CNC(=O)N1CC(=O)Nc2ccccc21)Nc1ccc(Br)cc1F,,inactive
COC(=O)c1c(NC(=O)CN(c2ccc(C)c(C)c2)S(C)(=O)=O)sc2c1CCCC2,14.3% (inactive),
CCCN(CCC)C(=S)Nc1cc(C(=O)OC)ccc1C(=O)OC,,20.6 µM (active)
Cc1ccc(-c2noc(CSc3nnc(-c4ccncc4)n3-c3ccc(F)cc3)n2)cc1,,8.2 µM (active)
FC(F)(F)c1cccc(Nc2ncnc3ccccc23)c1,,18.4 µM (active)
CCc1ccc(-n2nc(C)c3c(C)cc(=O)n(CC(=O)Nc4ccc(F)cc4C)c32)cc1,2.18% (inactive),
COc1ccc2c(c1)O/C(=C\c1ccccc1O)C2=O,5.61% (inactive),
CCOC(=O)C1(C)CCCN(C(=O)c2ccc(N(C)C)cc2)C1 (configuration not stated),3.14% (inactive),
Cc1cccc(C(=O)OCC(=O)Nc2sccc2C(N)=O)c1C,1.57% (inactive),
CC1CCN(c2ccc3c(c2)S(=O)(=O)c2cc(C(=O)O)ccc2C3=O)CC1,-17.6% (inactive),
O=C(Nc1ncccc1O)c1ccc(C(=O)c2ccccc2)cc1,,23.1 µM (active)
C[C@@H]1CN([C@H](C)CO)C(=O)CCCn2nncc2CO[C@@H]1CN(C)S(=O)(=O)c1cccc(C#N)c1,-22.1% (inactive),
